# According to the supplement of paper PMC6555819:
# What was measured:
# Assay in all cases: PBM binding z-score (relative to random genomic background probes); higher = stronger binding; sequences stand for … in GC…GCGATTGACAGCGTAGAATGAAGG
# [1] = test system: LXRa homodimer (NR concentration 270 nM)
# Outline: (§1)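 The probes on custom Agilent 4×180K protein-binding microarrays were double-stranded, with 34-nt variable regions bearing direct-repeat seeds, single-nucleotide variants, half-site ablations and random human genomic background sequences. Incubation lasted 1 h with ligand-free nuclear receptor dimers in PBS pH 7.4, 2% milk, 0.02% Triton X-100, 1 mM DTT, 0.2 mg/mL BSA and 0.4 mg/ml salmon testes DNA. Antibodies against each partner (one per run) detected bound dimers, and fluorescence scans were regression-normalized. Binding z-scores take the random background probes as reference.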
# [2] = test system: LXRb homodimer (NR concentration 270 nM)
# Outline: as §1
# [3] = test system: PPARg:RXRa (NR concentration 180 nM, RXRa partner concentration 90 nM)
# Outline: as §1
# [4] = test system: PPARg:RXRa 270nM:90nM, anti-RXR (NR concentration 270 nM, RXRa partner concentration 90 nM)
# Outline: as §1
# [5] = test system: PPARg:RXRa 30nM:10nM, anti-RXR (NR concentration 30 nM, RXRa partner concentration 10 nM)
# Outline: as §1
# [6] = test system: PPARg:RXRa 90nM:30nM, anti-RXR (NR concentration 90 nM, RXRa partner concentration 30 nM)
# Outline: as §1
# [7] = test system: PPARg:RXRa DBDmut IVT, anti-RXR (DBD mutation: RXRa K156A/R161A, NR concentration 270 nM, RXRa partner concentration 90 nM)
# Outline: as §1
# [8] = test system: PPARg:RXRa IVT, anti-PPARg (NR concentration 270 nM, RXRa partner concentration 90 nM)
# Outline: as §1
# [9] = test system: PPARg DBDmut:RXRa IVT, anti-PPARg (DBD mutation: PPARg1 K132A/R137A, NR concentration 270 nM, RXRa partner concentration 90 nM)
# Outline: as §1
# [10] = test system: PPARg DBDmut IVT, anti-PPARg (DBD mutation: PPARg1 K132A/R137A, NR concentration 270 nM)
# Outline: as §1
# [11] = test system: PPARg homodimer (NR concentration 180 nM)
# Outline: as §1
# [12] = test system: PXR:RXRa (NR concentration 270 nM, RXRa partner concentration 90 nM)
# Outline: as §1
# [13] = test system: PXR homodimer (NR concentration 270 nM)
# Outline: as §1
# [14] = test system: RARa:RXR (NR concentration 270 nM, RXRa partner concentration 90 nM)
# Outline: as §1
# [15] = test system: RARa homodimer (NR concentration 270 nM)
# Outline: as §1
# [16] = test system: RARb homodimer (NR concentration 270 nM)
# Outline: as §1
# [17] = test system: PPARa:RXRa (NR concentration 270 nM, RXRa partner concentration 90 nM)
# Outline: as §1
# [18] = test system: LXRa:RXRa (NR concentration 270 nM, RXRa partner concentration 90 nM)
# Outline: as §1
# [19] = test system: RARb:RXRa (NR concentration 270 nM, RXRa partner concentration 90 nM)
# Outline: as §1
Sequence,PBM binding z-score [1],PBM binding z-score [2],PBM binding z-score [3],PBM binding z-score [4],PBM binding z-score [5],PBM binding z-score [6],PBM binding z-score [7],PBM binding z-score [8],PBM binding z-score [9],PBM binding z-score [10],PBM binding z-score [11],PBM binding z-score [12],PBM binding z-score [13],PBM binding z-score [14],PBM binding z-score [15],PBM binding z-score [16],PBM binding z-score [17],PBM binding z-score [18],PBM binding z-score [19]
CGTCAAAGTTCAAGGTCACGTAACAGAAAGCAGC,5.71,2.05,6.83,6.7,3.83,5.84,2.03,4.54,0.668,0.649,4.73,6.25,4.18,5.79,3.09,5.56,,,
CAAACAAGGTCACCGGAAGGTCAAAGTCCGCATG,6.36,2.43,8.84,7.81,4.78,7.17,5.54,6.66,3.88,3.51,10.2,,4.84,,5.98,5.88,6.58,,
GCTGCTAGGTCAACTGATGGTCAACTAAAGCTCG,0.653,0.415,3.01,3.06,0.746,2.31,4.87,4.19,-0.672,0.0374,2.3,2,-0.565,,0.323,3.7,,3.47,4.29
CCTCGGAGGACAGAAGGTCAAAGCTGTCCGCTTT,1.82,-0.421,0.66,2.18,-0.0409,1.41,0.187,0.662,-1.42,-2.33,2.07,3.39,0.288,,0.206,4.26,,4.02,3.74
GGAACGAGGTCAAGTTGATAGCAGAGTTTGATGG,2.03,2.13,7.7,6.96,4.31,6.52,6.19,6.52,2.59,0.598,3.81,5.86,2.91,5.81,2.1,4.59,,6.21,
CAAACCAGGTCAAGAGGTCAAAGTCCGCTTCCCG,6.64,1.8,8.56,7.51,5.51,7.2,5.93,6.81,3.85,3.15,8.14,,3.35,8.42,3.47,5.59,,6.66,5.6
CAAACAAGGTCAAAGGTCAAAGTCGAGCCAACCA,6.4,4.04,13.5,11,13.5,13.5,6.43,7.85,4.28,4.16,7.37,,4.12,,6.18,5.66,7.41,,
AATACGGGGTCACTAGGCCAGAGTAGGTACGAAT,2,2.47,,8.44,5.78,7.95,5.43,7.02,1.49,1.57,2.6,5.78,1.06,6.3,1.34,4.41,,6.53,5.12
CGAACGAGGTCACCAGGACAGTGAAGAGGTTGGA,0.912,0.295,8.9,7.66,5.23,6.73,5.64,6.99,,-0.0539,3.06,5.37,0.985,5.85,1.08,4.89,,5.61,
GCTGCGAGGTCAACTGATGGTCAGCTAAAGCTCG,1.54,1.67,6.28,6.33,2.91,5.05,3.65,4.26,0.48,-0.29,3.57,5.49,0.673,5.93,0.38,4.83,,5.87,
CGAACGAGGTCAAAGGACAGTGAAAGGCGACGTA,0.528,1.21,8.64,7.62,5.48,8.31,5.27,6.29,,3.98,6.42,5.26,1.74,5.86,0.557,3.88,,5.87,5.01
CCTTAGGGGTCACTGACAGGTTATAGCATTTGGA,1.33,0.926,9.33,8.43,5.34,7.46,4.82,5.5,1.68,2.53,4.49,6.32,0.503,,2.05,4.99,,6.55,
CGAACTAGGTCTAAGGACAGTGAAAGGCGACGTA,-0.416,-1.3,2.4,3.45,1.89,3.31,2.2,1.78,,-0.598,-0.156,-0.521,-0.563,0.0659,-0.52,0.133,,-0.762,0.287
CAAACCAGGTCACAGAGGTCAAAGTCCGTGCGTA,7.74,2.6,8.73,7.69,5.28,7.12,6.56,7.43,3.56,2.74,5.78,7.23,14.2,,4.25,5.56,,6.8,5.41
CCTTAAGGGTCACGAGGTTATAGCACGACGAGCG,0.987,0.697,8.45,7.7,4.56,6.73,4.16,5.81,1.74,1.89,4.47,5.46,0.279,6.79,1.6,5.02,,5.92,
CGTCCAAGGTCAAAGGTCATTGAAGAGATGACGG,6.32,3.11,,10,9.22,11.6,4.6,6.27,2.57,0.832,5.55,,4.59,,5.35,5.63,7.33,,6.2
